{"source": "paper PMC5540273", "about": "(PLoS ONE, 2017);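 further: KINOMEscan kinase panel screen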"}
{"tested_on": "T1, JNK3", "T1 construct": "gene MAPK10", "conditions": "concentration: 1 μM,replicates: in singlicate; n = 1", "units": {"%Inh": "%"}}
{"smiles": "Cn1ccc2ncnc(Oc3ccc(NC(=O)Nc4cnn(C(C)(C)C)c4)c(Cl)c3)c21", "%Inh": 0}
{"smiles": "COc1cc2ncn(-c3cc(OCC4CCCCC4)c(C(N)=O)s3)c2cc1OC", "note": "[GSK204559]", "%Inh": 19}
{"smiles": "COc1cccc(CNC(=O)NC2CCN(c3ccnc(Nc4cc(OC)c(OC)c(OC)c4)n3)C2)c1", "note": "(stereo not shown) [GSK1379765]", "%Inh": 25}
{"smiles": "Cn1ccc2ncnc(Oc3ccc(NC(=O)Nc4cccc(C(F)(F)F)c4)c(F)c3)c21", "%Inh": 0}
{"smiles": "CNC(=O)c1ccccc1Nc1nc(Nc2cccc(CS(C)(=O)=O)c2)ncc1C.O=CO", "note": "[GSK1520489]", "%Inh": 99.9}
{"smiles": "C[C@@H](Oc1cc(-n2cnc3cc(-c4cnn(C)c4)ccc32)sc1C(N)=O)c1ccccc1Cl", "note": "[GSK580432]", "%Inh": 16}
{"smiles": "COc1cc(Nc2nccc(N3CCC(NC(=O)c4cccc(C#N)c4)C3)n2)cc(OC)c1OC", "note": "(stereo not shown) [GSK1379751]", "%Inh": 33}
{"smiles": "Cc1ccn2nc(-c3ccc(F)cc3)c(-c3ccncc3)c2c1.Cl", "note": "[GW457859]", "%Inh": 93.4}
{"smiles": "CN1CCN(CCNc2nc3cc(Oc4ccc(NC(=O)Nc5cc(C(F)(F)F)ccc5F)cc4)ccc3[nH]2)CC1.Cl.Cl", "note": "[GW768504]", "%Inh": 0}
{"smiles": "NC(=O)c1ccc(-c2cc3ncnc(SCC(=O)O)c3s2)cc1", "%Inh": 0}
{"smiles": "CC(=O)c1c(-c2ccncc2)[nH]c(-c2ccncc2)c1C", "note": "[GW493036]", "%Inh": 11}
{"smiles": "O=C(Nc1cccc(C(F)(F)F)c1)c1cccc(Oc2ccc3nccn3n2)c1", "%Inh": 10}
{"smiles": "CC(=O)Nc1nc2cnc(Nc3cc(NC(=O)c4cccc(CC(C)(C)C#N)c4)ccc3C)nc2s1", "%Inh": 43}
{"smiles": "COc1ccc(Nc2nccc(N3CCC(NC(=O)c4cccc(C#N)c4)C3)n2)cc1", "note": "(stereo not shown) [GSK1379730]", "%Inh": 10}
{"smiles": "Cl.c1ccc(Oc2ccc(Nc3ccnc4cc(-c5ccc(CN6CCNCC6)o5)ccc34)cc2)nc1", "note": "[GW567142]", "%Inh": 0}
{"smiles": "O=C(Nc1ccc(Oc2ccc3nc(NC(=O)C4CC4)cn3n2)c(F)c1)c1cccn(-c2ccccc2)c1=O", "%Inh": 0}
{"smiles": "Cl.Cl.NC[C@H](CC1CCCCC1)NC(=O)c1ccc(-c2ccnc3[nH]ccc23)s1", "note": "[GSK1581428]", "%Inh": 8}
{"smiles": "COC(=O)Nc1nc2cc(Oc3ccc(NC(=O)Nc4cc(C(F)(F)F)ccc4Cl)cc3)ccc2[nH]1.Cl", "note": "[GW697465]", "%Inh": 8}
{"smiles": "CC(C(=O)NC1CCN(c2ccnc(Nc3ccc(F)cc3)n2)C1)c1ccc(Cl)cc1", "note": "(stereo not shown) [GSK1379713]", "%Inh": 0}
{"smiles": "O=C(NCC1CC1)c1ccc(-c2cc(C(=O)NC3CC3)ccc2F)cc1", "note": "[GW810445]", "%Inh": 0}
{"smiles": "CCN1CCN(CCCC(=O)Nc2n[nH]c3nc(-c4ccc(O)cc4)c(Br)cc23)CC1", "note": "[SB-731579]", "%Inh": 34}
{"smiles": "Cc1nnc(-c2ccc3occ(-c4ccc(S(C)=O)cc4)c3n2)o1", "note": "(stereo not shown)", "%Inh": 0}
{"smiles": "CC(C)S(=O)(=O)N1CCN(Cc2ccc3c(c2)nc(NC(=O)c2ccsc2)n3C[C@H](O)c2ccccc2)CC1", "note": "[GW635815]", "%Inh": 15}
{"smiles": "Cn1ccc2ncnc(Oc3ccc(NC(=O)Nc4cccc(C(F)(F)F)c4)c(Cl)c3)c21", "%Inh": 0}
{"smiles": "Cn1ccc2ncnc(Oc3ccc(NC(=O)Nc4ccnc(C(F)(F)F)c4)c(Cl)c3)c21", "%Inh": 0}
{"smiles": "Cc1cccc2c(-c3ccncc3)c(-c3ccc(F)cc3)nn12.Cl", "note": "[GW461487]", "%Inh": 94}
{"smiles": "Cc1ccc2c(-c3ccnc(Nc4ccc(C(F)(F)F)cc4)n3)cnn2n1", "note": "[GW819776]", "%Inh": 78}
{"smiles": "Cc1n[nH]c2cc(Nc3ccnc(Nc4cccc(CN5CCOCC5)c4)n3)ccc12", "note": "[GW682569]", "%Inh": 85}
{"smiles": "CCn1c(-c2nonc2N)nc2cncc(Br)c21", "note": "[SB-738004]", "%Inh": 2}
{"smiles": "CN1CCN(CCCNc2nccc(-c3c(-c4ccc(F)cc4)nn4cc(C(N)=O)ccc34)n2)CC1", "note": "[GW622475]", "%Inh": 99.6}
{"smiles": "Nc1nccc(-c2ccc3c(N)n[nH]c3c2)n1", "note": "[GSK1034945]", "%Inh": 0}
{"smiles": "Cc1ccc(C(=O)Nc2ccc(Oc3ccc4nc(NC(=O)C5CC5)cn4c3)c(F)c2)c(=O)n1-c1ccccc1", "%Inh": 0}
{"smiles": "Cn1ccc2ncnc(Oc3ccc(NC(=O)Nc4cncc(C(F)(F)F)c4)c(Cl)c3)c21", "%Inh": 0}
{"smiles": "NC(=O)Nc1sc(-c2ccc(F)cc2)cc1C(N)=O", "note": "[GW789449]", "%Inh": 20}
